This passage reports INHIBITION results from ChEMBL document CHEMBL4513216, “Probing the Open Global Health Chemical Diversity Library for Multistage-Active Starting Points for Next-Generation Antimalarials” (ACS Infect Dis, 2020).

Among all 69,000 compounds or so, about 8,600 (12%) showed an effect of 50% or more. The sample as a whole holds a higher share of strong results than the screen did.

This experiment has as its system Plasmodium berghei. The experiment in a line: Screen against P. berghei liver stage (PbLuc), transformed with Luciferase, at 10uM. The experiment is classed as functional, HepG2. Conditions: tested at 10 uM.
Turning to `COc1ccc2c(c1)CCCN2C(=O)CNCC1CN(C)CCO1` (configuration not stated), the INHIBITION is -39.2%.
The result for `CN(C)CC1(O)CCCN(c2ccnc3c(C(F)(F)F)cccc23)C1` (configuration not stated) reads 7.24%; that for `N#Cc1cccn(CCOc2ccc(Cl)cc2)c1=O`, 77.2%; that for `CN1CCCC(c2cccc(CCC(N)=O)n2)C1` (configuration not stated), -4.51%.
The result for `Cc1cc(C2CCCN(C(=O)COc3cc(C)on3)C2)n[nH]1` (configuration not stated) reads -23.8%; that for `CCN1CC[C@]2(CN(C(=O)C3CCOCC3)C[C@H]2c2ccccc2)C1=O`, 20.1%; that for `Cc1ccc2cc(C(=O)N3CCS(=O)(=O)CC3)[nH]c2c1`, 53.6%.
The result for `CC(C)Cn1ncc(C(=O)O)c1C1CC1` reads 14.3%.
Turning to `O=C(c1cscn1)N1CC[C@H]2[C@@H]1CCC(=O)N2c1ccccc1`, the INHIBITION was 55.5%.
As for `Cc1cc(C)c2c(OCC(=O)NCC(O)C(F)(F)F)nn(C)c2n1` (configuration not stated), the INHIBITION is on record as -23.4%.
Regarding `Cc1ccc(CN2C[C@@H](c3ccccc3)[C@@]3(CCNC3=O)C2)o1`, the INHIBITION is given as -2.46%.
Take `CCOc1ccccc1CNC(=O)N1CCC(Cc2cnn(C)c2)C1` (configuration not stated): the INHIBITION was found to be -12.45%.
As to `COc1cc(N2CCCC3(CCN(c4cncnc4)C3=O)C2)ncn1` (configuration not stated), the INHIBITION turned out to be 53%.
The result for `Cc1ccc(CN2CCOC3(COCCN(S(C)(=O)=O)C3)C2)o1` (configuration not stated) reads 15.4%.
`Cc1ccc(Cc2cnc(C3CCNCC3)cn2)cc1`: the INHIBITION is 13.5%.
The result for `COCCn1nc(C(=O)N2CCN(C)CC2C)ccc1=O` (configuration not stated) reads 58.7%; that for `O=C(c1cc2c(s1)CCC2)N1CCCC(c2cnccn2)C1` (configuration not stated), -94%; that for `OC(CNC1CCOCC1)c1cccc(OCc2ccccc2)c1` (configuration not stated), 46.1%.
`CN(Cc1ccsc1)C(=O)c1ccc2c(c1)NC(=O)CO2`: the INHIBITION is 6.8%.
The result for `CCC(O)CN1CCN(C(=O)Cc2ccccc2Cl)CC1` (configuration not stated) reads 18.625%; that for `CCN(C)C1COC2(CCN(C(=O)c3ccc4[nH]ccc4c3)CC2)C1` (configuration not stated), -12.2%; that for `Cn1c(CN2CCOCC2)cc(=O)c(O)c1CN1CCCCC1`, 30.2%.
Regarding `Cc1ccc(-c2ccc(CC3NCCN(C)C3=O)cc2)cc1` (configuration not stated), the INHIBITION was 29.2%.
The result for `CC(=O)NCC(=O)N1Cc2cc(C#N)ccc2C1c1cnco1` (configuration not stated) reads 65.9%; that for `CC(=O)Nc1nc(-c2ccc(C)c(C)c2)c[nH]1`, 7.22%.
Consider `CCC1=NN2C(=N)/C(=C/c3cccc(Cl)c3)C(=O)N=C2S1`, for which the INHIBITION is given as 37.7%.
The result for `CC(C)CNC(=O)CNc1c(NCc2ccccn2)c(=O)c1=O` reads -8.8%.
For `O=C(C1CCOC1)N1CCC(OCc2ccccc2)CC1` (configuration not stated), the INHIBITION was 33.9%.
In the case of `CN1CCC/C1=N\S(=O)(=O)c1ccc(NC(=O)CCc2cccs2)cc1`, the INHIBITION is 27.4%.
Take `CC(C)C(CNC(=O)Nc1cn[nH]c1)N1CCOCC1` (configuration not stated): the INHIBITION is 7.67%.
The result for `CCOCCCNS(=O)(=O)c1ccc2c(c1)NC(=O)C(C)O2` (configuration not stated) reads 2.55%.
`Cn1ccnc1C1CCN(S(=O)(=O)c2ccc3c(c2)OCCO3)CC1`: the INHIBITION came to 35.1%.
The result for `COCCNC(=O)N1CCSC2(CCCCC2)C1` reads 52.6%.
The result for `CC1N(C)C(=O)COC12CCN(C(=O)CCc1ccccc1)CC2` (configuration not stated) reads 6.83%; that for `NS(=O)(=O)N1CCc2ccc(NC(=O)CC(F)(F)F)cc21`, 63.3%; that for `Cc1cccc(C(=O)N2CCCC(Cc3cncc4ccccc34)C2)n1` (configuration not stated), -22.6%.
Consider `Cc1cc(NCCCOC(C)C)c2nncn2n1`, for which the INHIBITION is reported as 13.4%.
As to `CCc1nc(C2CCCN2C(=O)CCc2c(C)noc2Cl)no1` (configuration not stated), the INHIBITION worked out at 1.78%.
The result for `O=C(O)c1ccccc1-c1cnc(Cn2c(=O)cc[nH]c2=O)s1` reads 22%.
`Cn1cc(CCNC(=O)c2cc3ccccc3nc2N2CCCC2)cn1`: the INHIBITION is 59.4%.
The result for `Cc1cn[nH]c1C1COCCN1Cc1ccsc1` (configuration not stated) reads 25.15%; that for `O=C1CCC2(CCCN(CCc3ccccc3)C2)N1Cc1cccnc1` (configuration not stated), 23.2%; that for `CCN1CC(C(=O)NCCc2csc(-c3ccncc3)n2)CC1=O` (configuration not stated), -2.92%.
Take `Cn1nccc1C(=O)N1CCCC1c1[nH]ncc1C(N)=O` (configuration not stated): the INHIBITION turned out to be -31%.
`COc1ccc(OC)c(CCNC(=O)CCC2CCCO2)c1` (configuration not stated): the INHIBITION is reported as 38.3%.
With `Cc1c(NC(=O)N(C)CCn2cnnc2)cccc1OC1CCCC1`, the INHIBITION turned out to be 13.3%.
The result for `O=C(CC1[C@H]2CN(Cc3ccc(F)cc3)C[C@@H]12)N1CCCC1` (some centres not stated) reads -7.28%; that for `CC(c1ccccn1)N(C)Cc1ccc(CCC(C)(C)O)cc1` (configuration not stated), 36.6%.
As for `Cc1csc(CNC(=O)Nc2ccc3c(c2)OCO3)n1`, the INHIBITION came out at -51.9%.
The result for `O=C(NCCNC1CCCC1)c1cccs1` reads -0.902%; that for `COC(=O)N1CCN(c2ncnc3nc(C)cc(C)c23)CC1`, 20%.
The result for `CC(=O)N1CC(C(=O)N2CCCC(Cn3ccnc3C)C2)C1` (configuration not stated) reads -3.7%; that for `CC(C(=O)NCc1ccnc(N(C)C)c1)n1cccn1` (configuration not stated), 49.4%; that for `NC(=O)C1CCCN1C1CCN(C(=O)c2cccc3c2OCO3)CC1` (configuration not stated), 8.59%.
The result for `Clc1ccccc1OCCc1cc(C2CCNC2)n[nH]1` (configuration not stated) reads -57.4%; that for `COCC(=O)N1CCC2(CC1)CC(N1CCN(C)CC1)CO2` (configuration not stated), 39.3%; that for `CCOCC(O)CN1CCN(C(=O)C2CCC2)CC1` (configuration not stated), -14.6%.
`Cc1ccc(CN2CCCC3(CCCCN3S(C)(=O)=O)C2)s1` (configuration not stated): the INHIBITION was determined as 14.9%.
Regarding `CCOCC(=O)N1CC[C@@H]2O[C@@H](C)C[C@H]2C1`, the INHIBITION was 43.9%.
Take `CCOc1cc(CN(C)CCOC)ccc1OC(F)F`: the INHIBITION is 43.5%.
Turning to `O=C(Nc1nncs1)C1CSCN1C(=O)C1CCCC1` (configuration not stated), the INHIBITION was found to be 20.5%.
`Cc1ccc(C(=O)NCCNCC2CNc3ccnn3C2)cc1` (configuration not stated): the INHIBITION is recorded as 7.67%.
For the molecule `Cc1nn(C)cc1C(C)Nc1ncc(C(N)=O)cc1Cl` (configuration not stated), the INHIBITION came out at 71.1%.
With `Cc1cnc(N2CC3(CCN(Cc4cccnc4)C3)C2)nc1`, the INHIBITION amounted to 27.2%.
The result for `CC(=O)Nc1ccc(S(=O)(=O)N2CCOC(Cn3ccnc3)C2)cc1` (configuration not stated) reads -36.4%; that for `Cc1ccc(-n2c(SCC(=O)O)nnc2-c2cccc(C)c2)cc1`, 7.52%.
The result for `CN(CC1CCOC1)S(=O)(=O)c1cccc(C(=O)N2CCCCCC2)c1` (configuration not stated) reads -7.57%.
Regarding `Oc1coc2cc(OC[C@@H]3CCCN4CCCC[C@H]34)ccc12`, the INHIBITION is reported as 56.2%.
On to `CCCN1CCC(CC(=O)NCCc2nc(C)cc(C)n2)CC1`, for which the INHIBITION stood at -37.2%.
As for `COc1c(C2CCCN2C(=O)c2cccc(C)n2)c(C)nn1C` (configuration not stated), the INHIBITION came out at 1.78%.
The result for `Cn1cccc1C(=O)NCc1cn2c(n1)CN(CC1CCOC1)CC2` (configuration not stated) reads 58.4%.
The result for `COc1ccccc1N1CCN(Cc2cnc3c(c2)c(C)nn3C)CC1` reads 32.3%; that for `CCN(CC)C(=O)Cn1ccc2cc(NC(=O)C3CCCCC3)ccc21`, -3.202%; that for `Cc1ccccc1-c1noc(-c2ccc(NCC3COCCO3)nc2)n1` (configuration not stated), 32.3%.
Turning to `O=C(Cc1ccsc1)N1C[C@@H]2COC[C@]2(COc2cccnc2)C1`, the INHIBITION is listed as 39.4%.
The result for `O=C(c1ccco1)N1CCn2cc(CN3CCCC3)nc2C1` reads 25.2%.
As to `CS(=O)(=O)N1CC2(CCN(CC3CC3)C2)Cc2ccccc21` (configuration not stated), the INHIBITION is 21.7%.
`CN1CCC2(COCCN(Cc3ccc4c(c3)OCO4)C2)C1` (configuration not stated): the INHIBITION is listed as 61.5%.
The result for `CCn1cc(CN(C)C(=O)c2cc(C(F)(F)F)n(C)n2)cn1` reads -6.42%; that for `O=C(NCC1CC1)c1n[nH]c2c1CNCC2`, -8.51%.
As to `O=C(c1cccc(F)c1)N1CCC2(CC1)CC(N1CCOCC1)C2`, the INHIBITION stood at 1.34%.
The result for `Cc1cccn2c(CNC(C)CO)cnc12` (configuration not stated) reads 24.7%; that for `Cc1ccc(-n2ncc(C(=O)NC3CC(C)(C)NC(C)(C)C3)c2N)cc1`, -21.1%.
The result for `Cc1cc(C)c(N(CC(O)CNCc2ccccc2)S(C)(=O)=O)c(C)c1` (configuration not stated) reads 35.1%; that for `CC(CN1CCCC1=O)NC(=O)c1cc(=O)[nH]c2ccc(Cl)cc12` (configuration not stated), 35.4%.
In the case of `Cn1cc(-c2nc(C3CCN(CC4CC4)CC3)cc3c2ncn3C)cn1`, the INHIBITION is given as 61.5%.
The result for `CNc1ccc(CC2CCCN(C(=O)c3cccc(C)n3)C2)nn1` (configuration not stated) reads 45.6%; that for `CC1=Nc2c(c(=O)[nH]n2C(C)C)C(c2ccccc2)S1` (configuration not stated), 7.11%.
The result for `COc1cccc(C(O)CN2CCN(C(=O)c3ccsc3)CC2)c1` (configuration not stated) reads 53.6%; that for `O=C1CCC(c2ccc(Cl)cc2)=NN1CN1CCSCC1`, 6.34%; that for `CN(C)C(=O)c1cn[nH]c1C1(C)CCN(c2ncccn2)CC1`, 12.45%.
The result for `CCCN1CCC(c2nc3ccc(NCc4ccccc4)cn3n2)CC1` reads 61.1%; that for `Cc1ccc(CN2CCOC3(CCN(C(=O)C4CC=CC4)CC3)C2)cc1`, 55.6%.
In the case of `O=C(C1CCOC1)N1CCC2(CC1)Cc1ccccc1CNC2=O` (configuration not stated), the INHIBITION was 2.26%.
Take `COCCN1Cc2nccn2CC(COCc2csc(C)n2)C1` (configuration not stated): the INHIBITION is 29.5%.
Take `CCNC(=O)c1ccc(NC(=O)N(C)Cc2cccn2C)c(C)c1`: the INHIBITION turned out to be 54.6%.
Regarding `COC(C)(C)C(=O)N1CCC(c2cc(CN(C)C)n(C)n2)CC1`, the INHIBITION is given as -42.1%.
The result for `Cc1ccccc1N1CCN(C(=O)c2cnn(C(C)C)c2)C(C)C1` (configuration not stated) reads 12.1%; that for `Cc1nc(CNc2cccc(Cl)c2Cl)cs1`, 50%; that for `CN(CCn1nc2ccccn2c1=O)CC(=O)N1CCCC1`, 18.2%.
For `Cc1cc(C)c2cc(CNC(C)C)c3nn(C)c(=O)n3c2c1`, the INHIBITION is on record as 64.9%.
With `CSc1ccccc1C(=O)NCCCN1CCc2ccccc2C1`, the INHIBITION is on record as 5.03%.
